Reference: PubChem BioAssay AID651812 (National Center for Advancing Translational Sciences (NCATS), 2012)
In all, about 2,100 compounds went through this assay and about 650 (31%) were called active. Another 16% or so got no clear call; they are omitted. Calls follow the shape of the dose curve; as a rule, active = well fitted inhibition curve with a large enough effect; inconclusive = small, poorly fitted or top-dose-only effect; inactive = flat fitted curve, though single readings scatter. The list shows a part of the results.

assay: qHTS for inhibitors of Vif-A3G interactions: Cherry picks; conditions: HeLa A3G-eYFP + Vif (tagged APOBEC3G with the HIV-1 protein that degrades it), 24 h; Potency: eYFP fluorescence increase; series mostly up to 36.9 µM; activity, negative = fluorescence increase: at the top concentration; also: nearly all actives have a fitted effect of over 80% in size; as to activity, negative = fluorescence increase: % of control where 0% means no effect
How it was run: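 HeLa cells stably expressing A3G-eYFP and Vif, cultured overnight then exposed to compounds at several concentrations for 24 hours at 37 C, 5% CO2; cellular yellow fluorescence (488 nm ex, 500-530 nm em) imaged on Acumen, MG132 positive control.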
Potency is read from the fitted curve at half-maximal effect.

Potency, active:
CCN(CC)C(=O)c1sc2nc(-c3cccs3)cc(-c3ccc(Cl)cc3)c2c1N 14 µM
COc1ccc2c(C)cc(SCC#N)nc2c1 18.4 µM
COc1cc(N2CCCC2)c(OC)cc1/C=C(/C#N)c1ccc(Br)cc1 8.2 µM
Cc1cccc2cc3c(N)c(C(=O)Nc4ccc(N5CCOCC5)cc4)sc3nc12 14 µM
O=C(O)c1cccc(-c2ccc(/C=N/Nc3ccc([N+](=O)[O-])cc3)o2)c1 18.4 µM
Cc1cc(/C=C2\NC(=S)N(C)C2=O)ccc1N1CCCC1 8.86 µM
COc1ccccc1N1N=C(c2ccc([N+](=O)[O-])cc2)CC1c1ccccc1 (stereo unspecified) 1.4 µM
N#C/C(=C/c1ccc(N2CCCCCC2)o1)c1ccc(Cl)cc1 0.651 µM
CC(=O)N/N=C/c1cc(C(C)C)cc(/C=N/NC(C)=O)c1O 23.1 µM
Cc1cc2ccccn2c1C(=O)c1ccc([N+](=O)[O-])o1 18.4 µM
CCn1cc(/C=C/c2cc[n+](C)cc2)c2ccccc21 1.77 µM
COc1cc(/C=C(/C#N)c2nc3ccccc3[nH]2)ccc1OC(=O)c1ccco1 3.53 µM
Nc1c(C(=O)Nc2ccccc2F)sc2nc(-c3ccco3)ccc12 23.1 µM
C[n+]1ccc(/C=C/c2c[nH]c3ccccc23)cc1 11.6 µM
N#CC(=Cc1ccccn1)c1nc(-c2ccc(Cl)cc2)cs1 6.27 µM
COc1ccc(NC(=O)c2sc3nc(-c4ccc(OC)cc4)cc(C(F)(F)F)c3c2N)cc1 0.731 µM
CCCCN(CCC(=O)O)c1ccc(/C=C/c2ccnc3ccccc23)cc1 18.4 µM
Cc1cccc2cc(C#N)c(SCC(=O)N3CC(=O)Nc4ccccc43)nc12 17.7 µM
Cc1cc2nc3c(=O)n(Cc4ccccc4)c(=O)[nH]c3nc2cc1N 6.27 µM
COc1cccc(-c2ccc3c(N)c(C(=O)c4ccc(Br)cc4)sc3n2)c1 16.4 µM
CCN(CC)c1ccc2cc(-c3nc(-c4ccccc4)no3)c(=O)oc2c1 4.61 µM
N#Cc1c(-c2ccccc2F)cc(C2CC2)nc1SCC(=O)c1cccs1 17.7 µM
CN(C)c1ccc(/C=C/c2ccncc2)cc1 20.6 µM
N#C/C(=C\c1ccc(-c2ccc(F)cc2F)o1)c1nc2ccccc2[nH]1 20.6 µM
CC(NC(=O)/C(C#N)=C/c1ccc([N+](=O)[O-])o1)c1ccccc1 (stereo unspecified) 16.4 µM

activity, negative = fluorescence increase, inactive:
CC(=O)c1cccc(-c2ccnc3c2CC(C(=O)Nc2cccc(NS(C)(=O)=O)c2)O3)c1 (stereo unspecified) -7.08%
COCCCNC(=S)N/N=C/c1ccc(OC)cc1 10.1% [at 46.1 µM]
Cc1cc(C)nc(Nc2n[nH]c(COc3cccc4ccccc34)n2)n1 1.35%
COc1cc(C(=O)Nc2nnc(Cc3ccccc3)s2)cc(OC)c1OC -5.09%
O=[N+]([O-])c1cc(Cl)c2cccnc2c1O -10.9% [at 46.1 µM]
Cn1c2ccccc2c2ccc3c(c21)C(=O)C=CC3=O -5.19% [at 46.1 µM]
COc1ccc(NC(=O)C2(C)Cc3c(-c4cccc(NC(C)=O)c4)ccnc3O2)cn1 (stereo unspecified) -5.51%
COc1ccccc1CCC(=O)Nc1ccc2c(c1)c(=O)n(C)n2Cc1ccc(F)cc1 1.23%
CCOC(=O)C(=Cc1ccc(-n2cncn2)cc1)C(=O)OCC -2.14%
Cc1ccc(C)c(C2NC(=O)c3ccccc3N2)c1 (stereo unspecified) -8.21%
O=C(Cn1nc2c(cc1=O)CCCC2)NCc1ccc(Cl)cc1 -16.5% [at 46.1 µM]
Cc1c(C(=O)OC2CCCCC2)[nH]c2c1C(=O)CC(c1ccccc1Cl)C2 (stereo unspecified) -1.35% [at 46.1 µM]
O=C(O)c1ccc(NS(=O)(=O)c2cccc(C(=O)Nc3ccccc3[N+](=O)[O-])c2)cc1 -3.19%
Brc1ccc2c(c1)C(c1cccnc1)=NNC(c1cccs1)=N2 -2.51%
COc1cc(OC)c(C2Nc3cccc4cccc(c34)N2)c(OC)c1 6.18% [at 46.1 µM]
COc1cc(-c2cc(NC=O)c3ncc(-c4ccc(C(C)=O)cc4)n3c2)cc(OC)c1OC 0.567%
FC(F)(Cl)c1nnc2ccc(Cl)nn12 -7.87%
Cc1cc(OCC(=O)Nc2nnc(C3CC3)s2)ccc1Cl 1.84%
CC1=NN(c2ccccc2)C(=O)/C1=C/C=C/c1ccccc1 -7.4%
CNCC(O)Cn1c2c(c3ccccc31)CCCC2 (stereo unspecified) -0.603%
N#CC1=C(S)N(c2ccc(F)cc2)C2(CCCCC2)NC1=O -2.54% [at 46.1 µM]
CCn1c(CNC(=O)c2cc(OC)c(OC)c(OC)c2)cc2cc(C)ccc21 -2.87% [at 46.1 µM]
CSc1nc(N)c(C#N)c(-c2ccccc2Cl)c1C#N -4.05%
COc1ccc(Nc2nc(C)nc3sc4c(c23)CCC4)cc1O -8.04%
COc1ccc(/C=C/C(=O)c2ccc([N+](=O)[O-])o2)cc1 -6.52%
CCCN1CCC(=NNc2ccc(S(=O)(=O)N3CCOCC3)cc2[N+](=O)[O-])CC1 1.28%
Cc1ccc(-c2nc(SCCOc3ccccc3C)n3[nH]c(=O)cc3n2)cc1 6.77% [at 46.1 µM]
COc1cc(OC)cc(C(=O)N2CC(=O)Nc3ccccc32)c1 -6.01%
CN(C)c1ccc(Nc2nc3ccccc3n3nnnc23)cc1 -25.5% [at 46.1 µM]
Cc1c(C)n(Cc2ccccc2)c2ccc(C(=O)NCc3ccco3)cc12 -7.76% [at 46.1 µM]
COc1ccc(-c2ccnc(-c3ccc(O)cc3)n2)cc1 -14.4%
COCCOC(=O)c1[nH]c2c(c1C)C(=O)CC(c1ccccc1)C2 (stereo unspecified) -17%
Cc1noc(C)c1CSc1nc2ccccc2c(=O)n1-c1ccccc1 -2.2%
C=CCOC(=O)C1=C(C)Nc2nnnn2C1c1cccs1 (stereo unspecified) -3.28%
COc1ccc(NC(=O)C2(C)Cc3c(-c4cccc(C(N)=O)c4)ccnc3O2)cc1 (stereo unspecified) -5.15%
N#CC(C(=S)Nc1ccccc1)c1nc2ccccc2[nH]1 (stereo unspecified) -46.8% [at 46.1 µM]
COc1ccc(C(=O)NC(=S)NCc2cccnc2)cc1Cl 10.5% [at 46.1 µM]
Cc1ccc(NC2=C(Cl)C(=O)N(C3CCCCC3)C2=O)cc1 -1.75% [at 46.1 µM]
COc1cc(C(=O)Nc2ccc3c(c2)nc(C)n3C)cc(OC)c1OC -0.44%
O=C(c1ccccc1)C(CN1CCCCC1)c1ccccc1 (stereo unspecified) -1.48%
O=S(=O)(Nc1nc2ccccc2nc1N1CCN(c2ccccc2)CC1)c1ccc(F)cc1 -15.1% [at 46.1 µM]
CC1=NOC(=O)/C1=C\c1ccc(-c2ccc(Br)cc2)o1 -8.38%
CCCCCCN1C[C@H](O)[C@@H](n2cc(COC(=O)c3ccccc3)nn2)C[C@@H]1c1ccc(C)cc1 -7.29% [at 46.1 µM]
N#CC1=C(N)Oc2cc(N)ccc2C1C1CC=CCC1 (stereo unspecified) -0.128%
CC(C)N1CCc2c(sc(NC(=O)c3cc4cc([N+](=O)[O-])ccc4s3)c2C(N)=O)C1 -27.5% [at 46.1 µM]
C/C(=N\NC(N)=S)C12CC3CC(CC(C3)C1)C2 0.102%
